Experiment in all cases: NCI-60 one-dose screen, 48 h (100 = growth as untreated, 0 = no growth, -100 = all killed)
Common to all, as to conditions: 10 µM unless noted

In test [1] the test system is DU-145 prostate.
Test [2] relates to K-562 leukemia.
For test [3], the system named is MALME-3M melanoma.
Test [4] concerns RXF 393 renal.
In test [5] the test system is SF-268 CNS.
Test [6] concerns SF-295 CNS.
The test system of test [7] is SF-539 CNS.
The test system of test [8] is UACC-257 melanoma.
Test [9] concerns M14 melanoma.
Test [10] deals with MDA-MB-231 breast.

In PubChem BioAssay (NCI) one finds growth data, which are given here for 16 molecules.

SMILES strings stand for the structures. This is part of a sample that, as a whole, favours compounds with a hit. Of some 83,000 tested, about 20% had one in any assay.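 Testing used 96-well plates and a 48-hour single-concentration exposure. Example: -40 means 40% of the starting cells died.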 Unmarked numbers belong to inactive results. Active and inactive are the calls of the source. The calls were made as follows: active = growth percent below 10; inactive = the rest.

For the molecule `NC(=S)N/N=C1\c2ccccc2-c2c(F)c(F)c(F)c(F)c21`, the growth in [1] was 81.7%; in test [2] it was 9.46% (active); in test [3], 73.6%; in test [4], 123%; in test [5], 85.3%; in test [6] it was 99.5%. Further, the growth is 96.1% in [7], 23.1% in [8] and 70.2% in [9].

For `COc1c(Cl)ccc2c(-c3nc4cc(Cl)c(F)cc4s3)cc(=O)oc12`, the growth is 97.1% in test [1]; 64.9% in [2]; 65% in test [10]; 92.3% in test [4]; 29.5% in [5]; 97.7% in test [6]. The results for the growth in test [7], in test [8] and in test [9] were 90%, 91.6% and 95.5%, respectively.

As for `Cn1c2ccccc2c2nn(Cc3ccccc3)c(=O)nc21`, the growth was 113% in [1]; 109% in test [2]; 103% in test [10]; 103% in [4]; 103% in test [5]; 97.4% in [6]. Also, the growth in [7] was 99.7%; in test [8] it was 101%; in test [9], 104%.

Consider `Clc1nc(-c2ccccn2)nc2sc3c(c12)CCCCCC3`, for which the growth in [1] was 22.6%; in test [2], 79.8%; in test [3], 94.2%; in test [10], 117%; in [5] it was 94.6%; in test [7], 97.3%. Also, the growth in test [9] is 86.8%.

Turning to `CN1CCN(CCCn2c3c(sc4ncccc43)c(=O)n3nnc(-c4ccccc4)c23)CC1`, the growth in [1] was -18.2% (active); in [2], 1.27% (active); in test [10], -83.5% (active); in test [4], 75.3%; in test [5], 91%; in [6] it was 98.6%. Besides, the growth in [7] was -96% (active); in test [8], 99.2%; in [9], 78.4%.

Consider `Clc1ccc(Nc2ccnc(N3CCN(c4ccnc5cc(Cl)ccc45)CC3)n2)cc1`, for which the growth was 78.2% in test [1]; 15.7% in test [2]; 33.8% in test [10]; 62.6% in test [4]; 57.3% in test [5]; 18.8% in test [6]. Besides, the growth is 62.2% in [7], 81.7% in [8] and 33.7% in test [9].

Take `COc1ccc(NC(=O)COc2ccccc2)c(C(N)=O)c1`: the growth in [1] is 23%; in test [2], 9.36% (active); in test [10] it was 44.1%; in test [4], 2.95% (active); in test [5], 50.7%; in test [6], 13.3%. Further, the figures for the growth in test [7], in test [8] and in [9] were -46.8% (active), 61.7% and 3.47% (active), respectively.

On to `COc1cccc(OC(=O)c2ccccc2)c1OC(=O)c1ccccc1`, for which the growth is 87.7% in [1]; 37.4% in test [2]; 75.4% in [10]; 86.3% in test [4]; 72.4% in test [5]; 83.6% in [6]. Moreover, the growth in [7] was 92%; in test [8] it was 87%; in [9], 47.5%.

As for `CCC12CCC3c4ccc(O)cc4CCC3C1CC(O)C2O` (stereo not drawn), the growth in test [1] is 103%; in [2], 23.7%; in test [3], 70.1%; in [4], 98.6%; in test [5], 103%; in test [6] it was 58.1%. The growth was 80.6% in test [7], 67.4% in [8] and 55% in test [9].

For `CC(=O)OC[C@H](O)[C@@]1(O)CC[C@H]2[C@@H]3CCC4=CC(=O)CC[C@]4(C)[C@H]3[C@@H](O)C[C@@]21C`, the growth in [1] is 93.7%; in test [2], 89.5%; in test [3], 95.8%; in test [4] it was 134%; in test [5] it was 97.1%; in [6], 111%. Further, the growth in [7] is 100%; in test [8] it was 110%; in test [9], 104%.

As to `COc1ccc(Nc2nc(NCCNc3ccnc4cc(Cl)ccc34)nc(N3CCOCC3)n2)cc1`, the growth in [1] was 67.7%; in test [2], 6.77% (active); in test [3], -80.2% (active); in test [10], 25.2%; in test [5], 58.3%; in test [7] it was 38.1%. The growth in test [9] was 19.9%.

Consider `O=C(Nc1ccccc1O)c1ccc(NS(=O)(=O)c2cccc3cccnc23)cc1`, for which the growth was 49.1% in test [1]; 23.8% in [2]; 64% in test [10]; 69.8% in test [4]; 44% in [5]; 62.9% in [6]. Moreover, the growth is 41.4% in test [7], 26.8% in test [8] and 41.1% in test [9].

For the molecule `CN1CCN(c2nc(-c3ccncc3)nc3sc4c(c23)CCCCCC4)CC1`, the growth in [1] was 91%; in [2], 35.5%; in test [3], 76.8%; in test [10], 49.2%; in [5], 61.2%; in test [6] it was 57.2%. Further, the growth in [7] was 54.4%; in [9], 105%.

`COc1ccc(OC2=C(C#N)C(=N)N3c4ccccc4Sc4ccccc4C3N2)cc1` (stereo not drawn): the growth in test [1] was 99.7%; in [2], 148%; in test [10], 60.8%; in test [4] it was 78%; in test [5], 89.2%; in test [7], 91.5%. Moreover, the values for the growth in test [8] and in [9] were 115% and 105%, respectively.

Regarding `O=S(=O)(OCCO)c1ccccc1`, the growth in [1] is 112%; in [3], 105%; in test [10] it was 97.2%; in test [4], 98.1%; in test [5], 102%; in test [6], 93.1%. The values for the growth in test [7], in [8] and in [9] were 106%, 103% and 109%, respectively.

As to `OC[C@@H](O)[C@@H](O)CO`, the growth in [1] was 111%; in test [3], 97.3%; in [10], 94.7%; in [4], 110%; in [5], 108%; in [6] it was 94.7%. Moreover, the growth in test [7] was 102%; in test [8], 105%; in [9], 106%.
